In PubChem BioAssay (NCI):
Values joined by “and” are separate entries in the source; they are usually repeats but may differ in a detail not shown here. Equal entries are not always repeated. About 83,000 compounds went through this panel and 20% of them were active in at least one assay; those are over-represented in the sample as a whole.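 Assay: single dose, 48 h. Readout: percent growth (0 = no net growth; negative = cell death). Active: <10.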 Values without a mark were called inactive. Active and inactive are the calls of the source.

What follows are compounds tested on MDA-MB-468 breast (assay: NCI-60 one-dose screen, 48 h (100 = growth as untreated, 0 = no growth, -100 = all killed)). Conditions: 10 µM unless noted.

Structure (SMILES) | growth
C/C(=C(/C)C1CC1CCN(C(=O)c1ccccn1)S(=O)(=O)c1ccc(C)cc1)C1CCCCC1 (stereo not drawn) | 75.7%
COc1ccc2nc(NC(=O)CN3CCn4c(nnc4C(F)(F)F)C3)sc2c1 | 84.5%
COc1cc(/C=C2\SC(N3CCCCC3)=NC2=O)ccc1OCCCCCCOc1ccc(/C=C2\SC(N3CCCCC3)=NC2=O)cc1OC | 7.38% (active)
CCN(CC)CCOC(=O)C(c1ccccc1)(c1ccccc1)C(C)C | 80%
Cc1nn(-c2ccccc2)c(N2CCCCC2)c1/C=N/NC(=O)Cn1c(=O)sc2ccccc21 | 85.5%
Cc1oc(-c2ccc(Cl)cc2)nc1C1=NN(C(=O)c2ccncc2)C(c2ccccc2)C1 (stereo not drawn) | 108%
CCN(CC)CCOc1ccc(/C(=C(/C)c2ccccc2)c2ccc(OC(C)=O)cc2)cc1 | 87.9%
O=C1CCCCN1c1ccc(C2=NCCCN2)cc1 | 82.2%
CCN(CC)c1ccc(/C=C\c2cc(C)c3cc(C)ccc3n2)cc1 | 1.26% (active)
COc1ccc2nc3cc(Cl)ccc3c(NCCCNCCO)c2c1 | -34.1% (active)
N#CCc1csc(Cc2ccccc2)n1 | 107%
O=C(CSc1nc(-c2ccc(Cl)cc2)cn1-c1ccc(Cl)cc1)c1ccc(Br)cc1 | 81.3%
COc1nc2c(cc1S(=O)(=O)c1ccccc1)CCc1c-2cnn1-c1ccccc1 | 45.3%
C#CCSc1nnnn1-c1ccc(Br)c(C)c1 | 67.2%
NC(CSC(c1ccccc1)(c1ccccc1)c1ccccc1)C(=O)O (stereo not drawn) | 32.7%
C#Cc1c2c(c(OC)c3c1OCO3)[C@H]([C@H]1OC(=O)c3c1ccc(OC)c3OC)N(C)CC2 | 79.9%
N=C(N)c1ccc(OCCCCCCCCCCOc2ccc(C(=N)N)cc2)cc1 | -75.6% (active)
COc1ccc(-c2nc3sc4c(c3c(=O)[nH]2)CCCC4)c2ccccc12 | 25%
CC(=O)c1sc2sc(C(C)=O)c(C)c2c1C | 61.4%
CCCCN1CCN(c2ccc3nc(-c4ccc5nc(-c6ccc(C(F)(F)F)cc6)[nH]c5c4)[nH]c3c2)CC1 | -62.1% (active)
CCOC(OCC)c1cnc2nc(NC(C)=O)[nH]c(=O)c2n1 | 109%
Cc1cc(O)c(C(C)C)cc1Cl | 114%
O=C(Nc1ccc(C(=O)O)c(O)c1)c1ccccc1 | 105% and 104%
CCN1C(=O)N(CC)C2SC(N/N=C/c3ccc(OC)cc3)=NC21 (stereo not drawn) | 32.2%
O=C(CCl)N(C1CCCCC1)C1CCCCC1 | 91.5%
Cc1ccc(S(=O)(=O)N2CCc3ccc(O)c4c3C2Cc2ccc3c(c2-4)OCO3)cc1 (stereo not drawn) | 1.75% (active)
COc1cc(-c2nc(-c3ccccc3)[nH]c2-c2ccnc(NCCCNS(=O)(=O)c3ccc(C(F)(F)F)cc3)n2)ccc1Cl | 14% and 41.9%
O=C(Nc1ccccc1Cl)c1c[nH]c(=O)c(-c2ccc(N3CCCOC4(CC4)C3)cc2)c1 | 9.39% (active)
